The results in this text go back to PubChem BioAssay.

Sequence of Fibroblast growth factor 2 (Homo sapiens) (P09038 whole entry, looked up): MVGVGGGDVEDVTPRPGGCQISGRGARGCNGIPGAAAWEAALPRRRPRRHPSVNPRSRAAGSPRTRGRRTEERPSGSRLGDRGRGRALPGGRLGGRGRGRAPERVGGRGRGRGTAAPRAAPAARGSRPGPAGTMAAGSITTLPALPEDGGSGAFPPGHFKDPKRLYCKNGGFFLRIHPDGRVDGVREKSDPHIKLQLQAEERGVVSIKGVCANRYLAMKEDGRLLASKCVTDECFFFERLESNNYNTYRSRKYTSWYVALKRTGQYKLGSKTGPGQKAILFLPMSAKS

This assay addresses Fibroblast growth factor 2 (Homo sapiens) (UniProt P09038). The assay can be described thus: basic fibroblast growth factor binding to printed compounds – biochemical, small-molecule microarray, 635/667 nm fluorescence, primary screen (AID 1133). To be noted: FGF2, fluorescence 635/667, higher = more signal.
Consider `O=C(O)C1=CC[C@H]2C(=O)N(c3ccccc3)C(=O)[C@@H]12`, for which the composite z-score was -0.12.
As for `CCc1cccc(NC(=O)O[C@H]2[C@H](OC(=O)Nc3ccccc3-c3ccccc3)[C@H](OC(=O)Nc3ccccc3-c3ccccc3)[C@@H](OC)O[C@@H]2CO)c1`, the composite z-score came to 0.598.
In the case of `C=C(COC)/C(=C/C[C@@H](OC(C)=O)c1cccc(OCCO)c1)c1cnc2ccccc2c1` it was 1.2.
`Cc1ccc(S[C@]2(C(=O)NCc3ccccc3)CC(=O)N(Cc3ccccc3C(F)(F)F)[C@@H]2c2ccc(CO)cc2I)cc1`: the composite z-score is -0.402.
For `COCCOC(=O)N1C(=O)[C@@]2(c3cc(C#CC4(O)CCCCCC4)ccc31)[C@H](C(N)=O)[C@H]1C(=O)O[C@H](c3ccccc3)[C@H](c3ccccc3)N1[C@@H]2c1ccc(OCCO)cc1` the value was 0.888; for `COc1c(C)cc(-c2cc3c(c(CCc4ccccc4)n2)[Si](C(C)C)(C(C)C)O[C@H]3c2ccccc2)cc1C`, -0.278.
For `COC(=O)[C@@]1(Cc2ccc(F)cc2)[C@H]2c3cc(C(=O)N(C)C)n(Cc4cccc5ccccc45)c3C[C@H]2CN1C(=O)c1ccccc1` the value was -0.617.
`CC(C)C[C@@H]1NC(=O)[C@@H]2C[C@H](C(=O)NCCCCCNC(=O)CS)[C@H](c3ccc(O)cc3)N2C1=O` gave a composite z-score of 1.24.
For `C=C[C@@H](CO)NS(=O)(=O)c1ccc(Br)cc1` the value was -0.446; for `COC(=O)[C@@]1(Cc2ccc(F)cc2)[C@H]2c3cc(C(=O)N(C)C)n(CCF)c3C[C@H]2CN1C(=O)c1ccccc1`, -0.162.
Take `COC(=O)[C@@]1(Cc2ccccc2)[C@H]2c3cc(C(=O)N(C)C)n(Cc4nc5ccccc5[nH]4)c3C[C@H]2CN1C(=O)c1ccccc1`: the composite z-score is -0.378.
